Measurements as given in PubChem BioAssay (EPA / NIEHS).
Inconclusive results are not listed. Where a structure was tested more than once in an assay, its records may differ in their call. The source made the active and inactive calls. Rule for the calls, unless noted: active = hit-call score of the fitted dose curve at least 0.9, where 1 is the maximum; inconclusive = response in the unintended direction; inactive = score below 0.9.

Columns and labels:
[1] = read-out: Thyroid Hormone Responsive (THRSP), THRSP (gene 7069); assay: LTEA_HepaRG_THRSP: Life Technologies and Expression Analysis (LTEA) Assay for Thyroid Hormone Responsive (THRSP) using HepaRG (AID 2283536; active = hit-call score of the fitted dose curve at least 0.9, where 1 is the maximum; inactive = score below 0.9); conditions: mRNA level, 48 h; actives raise or lower the signal
Method in brief: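 qRT-PCR read-out (Fluidigm TaqMan), housekeeping-normalized (ACTB/GAPDH/POLR2A). HepaRG, 48 h chemical exposure, 8-pt half-log series from 100 uM in 0.5% DMSO, duplicates. Bidirectional curve fit vs 0.5% DMSO baseline.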

[2] = read-out: Cellular tumor antigen p53 (Homo sapiens) (UniProt P04637); assay: LTEA_HepaRG_TP53: Life Technologies and Expression Analysis (LTEA) Assay for Tumor Protein P53 (TP53) using HepaRG (AID 2283537; active = hit-call score of the fitted dose curve at least 0.9, where 1 is the maximum; inactive = score below 0.9); conditions: mRNA level, 48 h; actives raise or lower the signal
Method in brief: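 Gain or loss of TP53 mRNA signal is scored relative to 0.5% DMSO after 48 h chemical treatment of HepaRG liver cells, tested in duplicate at eight half-log concentrations up to 100 uM.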

[3] = read-out: UDP glucuronosyltransferase (UGT1A1), UGT1A1 (gene 54658); assay: LTEA_HepaRG_UGT1A1: Life Technologies and Expression Analysis (LTEA) Assay for UDP glucuronosyltransferase (UGT1A1) using HepaRG (AID 2283538; active = hit-call score of the fitted dose curve at least 0.9, where 1 is the maximum; inactive = score below 0.9); conditions: mRNA level, 48 h; actives raise or lower the signal
Method in brief: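 UGT1A1 transcript level, measured by qRT-PCR with three housekeeping genes for normalization, after 48 h treatment of human HepaRG cells (0.5% DMSO, duplicates, up to 100 uM, half-log steps, 8 points). Curves fit both directions against DMSO baseline.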

[4] = read-out: UDP glucuronosyltransferase (UGT1A6), UGT1A6 (gene 54578); assay: LTEA_HepaRG_UGT1A6: Life Technologies and Expression Analysis (LTEA) Assay for UDP glucuronosyltransferase (UGT1A6) using HepaRG (AID 2283539; active = hit-call score of the fitted dose curve at least 0.9, where 1 is the maximum; inactive = score below 0.9); conditions: mRNA level, 48 h; actives raise or lower the signal
Method in brief: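 Expression was quantified by TaqMan qRT-PCR on Fluidigm arrays with ACTB/GAPDH/POLR2A normalization and bidirectional fitting against 0.5% DMSO. HepaRG cells (~100,000/well) were treated in duplicate for 48 h at eight half-log concentrations up to 100 uM in serum-free induction medium.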

[5] = read-out: X-box binding protein 1 (XBP1), XBP1 (gene 7494); assay: LTEA_HepaRG_XBP1: Life Technologies and Expression Analysis (LTEA) Assay for X-box binding protein 1 (XBP1) using HepaRG (AID 2283540; active = hit-call score of the fitted dose curve at least 0.9, where 1 is the maximum; inactive = score below 0.9); conditions: mRNA level, 48 h; actives raise or lower the signal
Method in brief: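 XBP1 transcript by qRT-PCR (housekeeping-normalized: ACTB, GAPDH, POLR2A) after 48 h chemical treatment of HepaRG cells, 8-point half-log series topping at 100 uM, vehicle 0.5% DMSO. Gain and loss of signal fitted relative to DMSO.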

[6] = LTEA_HepaRG_LDH_cytotoxicity: Cytotoxicity Assessment in the Life Technologies and Expression Analysis (LTEA) Assay (AID 2283563)
Method in brief: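 LDH release into culture medium read after 48 h chemical treatment of HepaRG cells. Duplicate wells, eight-point half-log series topping at 100 uM, 0.5% DMSO vehicle and baseline.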

[7] = ATG_XTT_Cytotoxicity: Cytotoxicity Assessment in the Attagene TRANS-FACTORIAL HepG2 Assay (AID 2283584)
Method in brief: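 Viability endpoint from XTT after 24 h chemical exposure of reporter-transfected human HepG2 liver cells; signal loss fitted relative to DMSO negative control.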

[8] = TOX21_p53_BLA_p2_viability: Viability Assessment in the Tox21 HCT-116 p53 Agonism Beta-lactamase Assay, Phase 2 (AID 2283591);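 note: compound exposure lasted 16 h at 37 °C; actives lower the ATP signal meaning cytotoxicity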
Method in brief: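 HCT116 p53-bla cells, 4000/well, dosed after 5 h plating (217-fold dilution of DMSO stocks) and incubated 16 h at 37C. Viability taken as cellular ATP by CellTiter-Glo luminescence after 30 min RT; signal loss marks cytotoxicity.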

[9] = TOX21_p53_BLA_p3_viability: Viability Assessment in the Tox21 HCT-116 p53 Agonism Beta-lactamase Assay, Phase 3 (AID 2283593);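 note: cells exposed to compound for 16 h before reading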
Method in brief: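 HCT116 cells, 4000/well, dosed 5 h after plating by pin transfer (217-fold dilution from DMSO stock) and incubated 16 h at 37C, 5% CO2. Viability read as ATP luminescence with CellTiter-Glo after 30 min at room temperature.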

[10] = TOX21_p53_BLA_p4_viability: Viability Assessment in the Tox21 HCT-116 p53 Agonism Beta-lactamase Assay, Phase 4 (AID 2283597);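 note: hits lower the luminescence signal meaning cytotoxicity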
Method in brief: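 Cytotoxicity as reduced cellular ATP (CellTiter-Glo luminescence, 30 min room temperature), measured in the same wells following the CCF4 FRET p53 reading. Human HCT-116 cells received compounds in DMSO (217-fold dilution) for 16 h.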

[11] = TOX21_p53_BLA_p5_viability: Viability Assessment in the Tox21 HCT-116 p53 Agonism Beta-lactamase Assay, Phase 5 (AID 2283600)
Method in brief: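 Viability came from CellTiter-Glo ATP luminescence, read after 30 min at room temperature. Before this, HCT-116 p53-bla cells (4000/well) had 16 hours of compound exposure at 37C, with DMSO stocks diluted 217-fold on transfer.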

[12] = target: Cellular tumor antigen p53 (Homo sapiens) (UniProt P04637); assay: TOX21_p53_BLA_p4_ratio: Tox21 HCT-116 p53 Agonism Beta-lactamase Assay, Ratio, Phase 4 (AID 2283601)
Method in brief: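 HCT-116 p53 beta-lactamase reporter cells (4000/well) preincubated 5 h, then compound (217-fold dilution of DMSO stock) for 16 h at 37C. CCF4-AM substrate added 2 h at room temperature; 460/530 nm emission ratio fitted upward versus DMSO.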

[13] = Tanguay_ZF_120hpf_MORT_legacy: (Legacy) Oregon State University Tanguay Lab 120 Hour Post-fertilization zebrafish Assay for Mortality (AID 2283633);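 for AC50: fitted as increase in binary mortality versus DMSO negative control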
Method in brief: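 Static waterborne exposure from 6 to 120 hpf at 28C of single dechorionated wild-type (5D) embryos per well, 0.64% DMSO final. Death recorded present/absent by brightfield at 24 and 120 hpf.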

[14] = Tanguay_ZF_120hpf_YSE_legacy: (Legacy) Oregon State University Tanguay Lab 120 Hour Post-fertilization zebrafish Assay for Yolk Sac Edema (AID 2283634);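 for AC50: actives raise the incidence of yolk sac edema above the DMSO baseline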
Method in brief: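 Presence or absence of yolk sac edema was recorded at 120 hpf in surviving larvae. These were wild-type Tropical 5D embryos, chorion removed at 4 hpf, held in static exposure at 28C from 6 hpf with 0.64% DMSO vehicle.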

[15] = Tanguay_ZF_120hpf_AXIS_legacy: (Legacy) Oregon State University Tanguay Lab 120 Hour Post-fertilization zebrafish Assay for Body Axis Malformation (AID 2283635);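 for AC50: potency for an increased fraction of larvae scored with body axis malformation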
Method in brief: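 Binary scoring of axis defects at 120 hpf under brightfield, fitted positive versus DMSO. Tropical 5D embryos, chorion removed by pronase at 4 hpf, were singly exposed in sealed, dark plates at 28C from 6 hpf; DMSO 0.64% final.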

[16] = Tanguay_ZF_120hpf_SNOU_legacy: (Legacy) Oregon State University Tanguay Lab 120 Hour Post-fertilization zebrafish Assay for Snout Malformation (AID 2283637)
Method in brief: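 Binary brightfield scoring of snout malformation at 120 hpf. Dechorionated 5D wild-type embryos, one per well, static exposure from 6 hpf at 28C, sealed and dark; final DMSO 0.64% (vol/vol), DMSO as baseline; 5uM trimethyltin chloride positive control.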

[17] = Tanguay_ZF_120hpf_JAW_legacy: (Legacy) Oregon State University Tanguay Lab 120 Hour Post-fertilization zebrafish Assay for Jaw Malformation (AID 2283638);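 for AC50: active means more embryos with jaw malformation than DMSO controls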
Method in brief: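 Binary jaw-malformation call at 120 hpf by brightfield microscopy. Embryos (Tropical 5D strain, chorion removed at 4 hpf) were dosed statically at 6 hpf, one per well, at 28C with 0.64% DMSO. Embryos that died were not scored.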

[18] = target: Cellular tumor antigen p53 (Homo sapiens) (UniProt P04637); assay: TOX21_p53_BLA_p3_ratio: Tox21 HCT-116 p53 Agonism Beta-lactamase Assay, Ratio, Phase 3 (AID 2283596)
Method in brief: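 Cells were seeded at 4000/well, rested 5 h at 37C, then dosed with DMSO compound solutions (217-fold dilution) for 16 h. CCF4-AM substrate was loaded for 2 h at room temperature, and the 460/530 nm emission ratio was fitted for gain of signal versus DMSO.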

[19] = Tanguay_ZF_120hpf_EYE_legacy: (Legacy) Oregon State University Tanguay Lab 120 Hour Post-fertilization zebrafish Assay for Eye Malformation (AID 2283636);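 note: binary presence or absence of eye malformation scored by brightfield in 120 hpf larvae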
Method in brief: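 5D wild-type embryos, pronase-dechorionated at 4 hpf; static exposure 6–120 hpf, 28C, dark; DMSO 0.64% final; 5uM trimethyltin chloride positive control. Binary eye-defect scoring at 120 hpf; dead embryos not scored.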

Measured: AC50

Chain of Cellular tumor antigen p53 (Homo sapiens) (P04637 whole entry, looked up): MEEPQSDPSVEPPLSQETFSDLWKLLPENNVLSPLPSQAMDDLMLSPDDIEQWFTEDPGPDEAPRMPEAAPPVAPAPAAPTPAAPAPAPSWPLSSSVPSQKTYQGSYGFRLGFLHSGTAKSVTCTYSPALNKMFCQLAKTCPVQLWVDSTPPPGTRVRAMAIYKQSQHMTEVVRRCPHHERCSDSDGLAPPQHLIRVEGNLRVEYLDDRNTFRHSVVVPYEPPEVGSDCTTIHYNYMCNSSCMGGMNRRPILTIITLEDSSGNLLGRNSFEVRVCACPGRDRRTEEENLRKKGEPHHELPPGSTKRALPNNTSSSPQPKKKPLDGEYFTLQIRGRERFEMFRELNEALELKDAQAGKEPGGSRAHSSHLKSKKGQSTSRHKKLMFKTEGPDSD

c1ccc(Nc2ccccc2)cc1
inactive: [1] | [2] | [3] | [4] | [5] | [6] | [7] | [8] | [9] | [10] | [11] | [12] | [15]
active: [13] 26.2 µM | [14] 12.2 µM | [16] 36.6 µM | [17] 20.7 µM

N[C@@H](Cc1cc(I)c(Oc2ccc(O)c(I)c2)c(I)c1)C(=O)O
active: [1] 67.4 µM | [3] 40 µM | [4] 40 µM | [12] 34.8 µM | [13] 0.233 µM | [15] 0.818 nM | [19] 2.51 nM | [16] 0.00111 µM | [17] 0.00171 µM
inactive: [2] | [5] | [6] | [7] | [8] | [9] | [18] | [10] | [11] | [12] | [14]

O=C(c1ccccc1)C1CCCCC1
inactive: [1] | [2] | [3] | [4] | [5] | [6] | [7] | [13] | [14] | [15] | [19] | [16] | [17]

CSC(=O)c1cccc2nnsc12
inactive: [1] | [2] | [3] | [4] | [5] | [6] | [7] | [18] | [10] | [12] | [13] | [14] | [15] | [19] | [16] | [17]
